Drawing on PubChem BioAssay AID1259415 (National Center for Advancing Translational Sciences (NCATS), 2018), this text covers activity change, negative = inhibition for 50 molecules.

SMILES strings stand for the structures. Hit rate of the full screen: of about 410,000 compounds, about 18,000 (4.4%) were called active. Roughly 7% stayed inconclusive and do not appear here. This excerpt belongs to a sample that is enriched for actives. A number with no mark means an inactive call. Rule as the data show it: active = activity change below about -60%; inconclusive = no clear call, values can overlap the other calls; inactive = above about -39%.
% is scaled to controls: 0 for no effect and ±100 for the full control effect.

A short description of this assay: qHTS Assay for inhibitors of the human cytomegalovirus (HCMV). The note with it: HFF cells, HCMV-luciferase reporter, 72 h; at 57.5 µM; stronger effect = lower value. An outline of the steps:
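After 16 h attachment at 37C, HFF cells received test compound and HCMV-luciferase (1 PFU/cell); reporter luminescence read 72 h later, data normalized against buffer-only and known inhibitor Salinomycin.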
For `CCC(c1nnnn1C1CCCC1)N(Cc1cccs1)Cc1cc2cccc(C)c2[nH]c1=O` (stereo not given), the activity change, negative = inhibition was -63.3% (active). For `Cc1cc(C)c2oc(C(=O)Nc3ccc(S(=O)(=O)N(C)c4ccccc4)cc3)cc(=O)c2c1` the value was -2.92%; for `CCN(CC)C(=O)CSc1nnc(C2CCCCC2)o1`, 18.8%. For `Cn1c(=O)c2sccc2n2c(CCC(=O)NCc3ccccc3Cl)nnc12` the value was 9.44%; for `CCc1ccccc1NC(=O)Cn1c(=O)n(-c2cccc(C)c2)c(=O)c2c1c1cc(OC)ccc1n2C`, -23.1%. For `Cc1ccc(-n2c(C)cc(C(=O)CSc3nnc4ccccn34)c2C)cc1` the value was -86.1% (active). Turning to `O=[N+]([O-])c1ccc(N/N=C2/CCCCC2c2ccccn2)c([N+](=O)[O-])c1` (stereo not given), the activity change, negative = inhibition was 4.73%. For `CC1CCN(c2ccc(S(=O)(=O)Nc3cc(C(=O)O)cc(C(=O)O)c3)cc2[N+](=O)[O-])CC1` the value was 31%; for `COc1cccc(C(=O)c2sc3nc(-c4ccccc4)cc(C(F)(F)F)c3c2N)c1`, 7.18%; for `Cc1nc2nc(NCc3cccc(Br)c3)[nH]n2c(=O)c1Cc1ccccc1`, -3.03%.

As to `CCOC(=O)c1cc(OC(=O)c2ccccc2Cl)n(-c2ccccc2)n1`, the activity change, negative = inhibition is -20.3%. With `Cc1[nH]nc(-c2ccc(OCc3cnn(-c4ccccc4)c3)cc2O)c1Oc1ccc(Cl)cc1` the figure was -95.2% (active).

For the molecule `CCc1nc2c(cnn2-c2ccc(C)cc2)c(=O)n1-c1ccc(C)cc1`, the activity change, negative = inhibition is -37.2%. With `O=C(NN=CC=Cc1ccccc1)C(O)C(O)C(=O)NN=CC=Cc1ccccc1` (stereo not given) the figure was -99% (active); with `O=C(Nc1c(Br)cc2c(c1Br)Cc1cc([N+](=O)[O-])ccc1-2)C(Cl)Cl`, -31.6%; with `O=C(Cn1nc(C(F)(F)F)c2c1CCC2)NCc1ccc(F)cc1`, -0.659%.

On to `COC(=O)c1c(NC(=O)CSc2nncs2)sc2c1CCCCC2`, for which the activity change, negative = inhibition was -61.6% (active).

For `O=C(CC(c1cccs1)N1Cc2ccccc2C1=O)Nc1ccc(F)c(F)c1` (stereo not given), the activity change, negative = inhibition is -28.8%.

As to `Cc1ccccc1OCC(=O)Nc1ccc(N2CCN(C(=O)C(C)C)CC2)c(Cl)c1`, the activity change, negative = inhibition was 1.1%. With `CCOC(=O)N1CCc2c(sc3c2C(=O)NC(c2ccccc2F)N3)C1` (stereo not given) the figure was -3.15%; with `Nc1ncnc(Nc2cccc(Cl)c2Cl)n1`, 8.97%. With `CC(=O)Nc1ccc(S(=O)(=O)N2CCC(C(=O)NC3CC3)CC2)cc1` the figure was 6.71%; with `CCC(=O)c1ccc(OCC(O)Cn2nc(C)c(C(C)=O)c2C)cc1` (stereo not given), -74.9% (active); with `CCOC(=O)CSC1=C(C#N)C(c2sccc2C)CC(=O)N1` (stereo not given), -85.4% (active). Take `CCOC(=O)C1=C(c2ccccc2)O/C(=C(/C(=O)OC)C(F)(F)F)S1`: the activity change, negative = inhibition is 34.3%. In the case of `Cc1ccc(CN(C(=O)COc2ccc(Cl)cc2C)C2CCS(=O)(=O)C2)o1` (stereo not given), the activity change, negative = inhibition is 51.5%. With `C=Cc1ccc(C(=O)N2CCCC(CCC(=O)N3CCN(c4ccccn4)CC3)C2)cc1` (stereo not given), the activity change, negative = inhibition was -64.7% (active).

For `CN(C)CCNC(=O)c1cccc(-c2cnc3c(NC=O)cc(-c4cccc(C(F)(F)F)c4)cn23)c1`, the activity change, negative = inhibition is -61.3% (active). For `Cc1ccc(NC(=O)CCCNC(=O)c2ccc(Cl)cc2)cc1S(=O)(=O)N1CCCCC1` the value was -15.5%; for `COc1ccc(-c2nc(CS(=O)(=O)CC(=O)NCc3cccc(Br)c3)c(C)o2)cc1`, 5.73%.

Take `CCCN1CN=C(NS(=O)(=O)c2ccc(NC(C)=O)cc2)NC1`: the activity change, negative = inhibition is -18.1%.

For `C[C@@H]1CC2=C(C(=O)OC(C)(C)O2)[C@@H](C2CC2)O1`, the activity change, negative = inhibition was 7.2%. For `CCOc1ccccc1C(=O)Nc1ccc(S(=O)(=O)N2CCCCC2c2cccnc2)cc1` (stereo not given) the value was -33.6%. For `CCOc1ccc(CNC(=O)c2cc(-c3ccc(Cl)s3)nc3ccccc23)cc1`, the activity change, negative = inhibition was 1.58%.

For the molecule `CCOc1ccc(C(=O)c2cn(Cc3ccc(F)cc3)c3ccc(F)cc3c2=O)cc1`, the activity change, negative = inhibition was -1.76%. With `COC1=CCC2([N+](=O)[O-])CN(CC(=O)O)CC1([N+](=O)[O-])C2` (stereo not given) the figure was -16.1%; with `O=C1CCCN1CCCNC(=S)Nc1ccc(F)c(Cl)c1`, -22.1%; with `COc1ccc(-c2onc(C)c2C)cc1S(=O)(=O)NCc1cccs1`, 86.9%. With `CC1CCC(NS(=O)(=O)c2ccc3c(c2)CC(=O)N3)CC1` (stereo not given) the figure was 23.2%. For `Cc1ccc(O)c(NC(=O)c2cc(-c3ccco3)on2)c1` the value was -60.7% (active); for `O=C(NCCN1CCN(C(=O)c2cccc([N+](=O)[O-])c2)CC1)C(=O)NCc1ccc(Cl)cc1`, 27.7%; for `Cc1ccc(S(=O)(=O)c2nnn3c2nc(N2CCN(c4ccccc4F)CC2)c2cc(Cl)ccc23)cc1C`, 11.3%.

Regarding `COc1ccc(S(=O)(=O)N2CC3ON=C(c4c(F)cccc4Cl)C3C2)cc1OC` (stereo not given), the activity change, negative = inhibition was -7.48%. For `Cc1ncn2cc(-c3ccc(Cl)cc3Cl)[nH]c(=O)c12` the value was -32.3%; for `OC[C@@H]1CN(Cc2cccs2)C[C@H](n2cnc3c(Nc4ccccc4)ncnc32)O1`, -28.3%; for `COc1ccc(-c2noc(CCC(=O)N(C)c3ccccc3C)n2)cc1`, -35.9%. With `O=C1NCC(Nc2ccccc2)C(=O)N1` (stereo not given) the figure was -7.88%; with `Cc1ccc2cccc([N+](=O)[O-])c2n1`, 19.3%; with `CN(C(=O)c1ccc2c(c1)N(Cc1cccc(Cl)c1)C(=O)c1ccccc1S2=O)C1CCCCC1` (stereo not given), -63.4% (active).

As to `CN(C(=O)CCN1C(=O)/C(=C/c2ccccc2F)SC1=S)C1CCS(=O)(=O)C1` (stereo not given), the activity change, negative = inhibition is -63.4% (active).
